40 compounds from PubChem BioAssay AID2205 (University of Pittsburgh Molecular Library Screening Center, 2009) can be followed below.

Hit rate of the full screen: of about 200,000 compounds, about 1,600 (0.8%) were called active.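 The calls were made as follows: active = plate Z-score above 3 for both tubulin-high and condensed-nucleus cell shares, with cell loss under 80%, at 10 µM; inactive = the rest, inconclusive results apart.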 Shown is part of a subset that was picked to be rich in actives.

A short description of this assay: microtubule stabilizers in HeLa cells, primary screen, imaging, high-content imaging (AID 2205).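 As to % tubulin-high responders: anti alpha tubulin signal scored within the nucleus-defined area of each cell.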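 As to toxicity: 0% = mean cell density of plate MIN control wells and 100% = no cells.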 The note with it: HeLa tubulin immunostaining HCS, 24 h, at 10 µM; % Hoechst-high responders: measured here: nuclear condensation Hoechst responders, stronger effect = higher value, share of cells brighter than vehicle mean+2SD; % tubulin-high responders: stronger effect = higher value, share of cells brighter than vehicle mean+2SD; toxicity: measured here: cytotoxicity by cell density.
`CSc1nc2ccc(NC(=O)c3c(F)cccc3F)cc2s1`: the % Hoechst-high responders was 3.31%, the % tubulin-high responders is 2.54% (inactive) and the toxicity amounted to 0.69%.

For the compound `C/[N+]([O-])=C\c1ccc([N+](=O)[O-])o1`, the % Hoechst-high responders is 1.53%, the % tubulin-high responders was 1.72% (inactive) and the toxicity came out at 3.24%.

As for `CCCCCCCC1(C)NC(=O)N(CC(=O)Nc2cc(C)on2)C1=O` (stereo not given), the % Hoechst-high responders was determined as 2.15%, the % tubulin-high responders is 3.92% (inactive) and the toxicity amounted to 9.17%.

For `COc1ccccc1NC1=NC2(CCCC2)N=C(N)N1`, the % Hoechst-high responders is 1.77%, the % tubulin-high responders was 2.5% (inactive) and the toxicity is 14.7%.

For `Cc1ccc(COc2ccc(/C=N/NC(=O)CN3CCCCC3)cc2)cc1`, the % Hoechst-high responders turned out to be 2.2%, the % tubulin-high responders is 1.76% (inactive) and the toxicity was 4.99%.

For `Cc1c(CN2CCC(CO)(CCOc3ccccc3)CC2)[nH]c2ccc(Cl)cc12`, the % Hoechst-high responders amounted to 7.79%, the % tubulin-high responders was 27.6% (active) and the toxicity amounted to 29.9%.

For the compound `CCc1nnc(NS(=O)(=O)c2ccc(N=Cc3c(C)[nH]n(-c4ccc(C)cc4)c3=O)cc2)s1`, the % Hoechst-high responders was determined as 2.28%, the % tubulin-high responders is 1.91% (inactive) and the toxicity worked out at 6.1%.

As to `CCCCNC(=O)CSc1nc2n[nH]c(C)c2c(=N)n1-c1cccc(Cl)c1C`, the % Hoechst-high responders turned out to be 2.38%, the % tubulin-high responders was 2% (inactive) and the toxicity came out at 5.31%.

Take `CCCCCCCC[n+]1cccc(C(=O)N2c3c(nc(N)[nH]c3=O)NC(C)C2C)c1` (stereo not given): the % Hoechst-high responders amounted to 2.15%, the % tubulin-high responders is 1.56% (inactive) and the toxicity turned out to be 7.45%.

With `Cn1c2ccccc2c(=O)c2c(=O)n(Cc3ccco3)c(COc3ccccc3)nc21`, the % Hoechst-high responders turned out to be 17%, the % tubulin-high responders is 15.2% (active) and the toxicity came out at 19.6%.

With `CN1C(=O)/C(=C\c2ccc(-c3ccccc3)o2)SC1=S`, the % Hoechst-high responders worked out at 1.77%, the % tubulin-high responders was 6.05% (inactive) and the toxicity was 4.81%.

In the case of `Cc1ccc(S(=O)(=O)CCC(=O)OCc2ccccc2)cc1`, the % Hoechst-high responders came out at 1.72%, the % tubulin-high responders was 4.05% (inactive) and the toxicity was found to be 4.99%.

Turning to `O=C(NC(=S)Nc1ccc(S(=O)(=O)N2CCOCC2)cc1)c1ccccc1[N+](=O)[O-]`, the % Hoechst-high responders was found to be 1.54%, the % tubulin-high responders is 3.32% (inactive) and the toxicity was 3.74%.

For the compound `Cc1ccc2nc(-c3cccc(Br)c3)cc(C(=O)Nn3cnnc3)c2c1`, the % Hoechst-high responders was 3.03%, the % tubulin-high responders was 6.01% (inactive) and the toxicity was found to be 5.1%.

Consider `Cc1cc(NC(=O)CSc2nnc(Nc3ccccc3F)s2)no1`, for which the % Hoechst-high responders was 2.66%, the % tubulin-high responders is 2.72% (inactive) and the toxicity worked out at 6.41%.

As for `CCOC(=O)C1=C(C)Nc2nc3ccccc3n2C1c1cccs1` (stereo not given), the % Hoechst-high responders is 2.61%, the % tubulin-high responders was 1.67% (inactive) and the toxicity stood at 7.26%.

For `O=C(COC(=O)c1cnc(Cl)c(Cl)c1)NCc1ccco1`, the % Hoechst-high responders is 2.45%, the % tubulin-high responders was 2.71% (inactive) and the toxicity is 7.79%.

With `O=C(CN1CCN(Cc2ccc(F)cc2Cl)C1=O)NCc1cccs1`, the % Hoechst-high responders came to 1.49%, the % tubulin-high responders is 1.68% (inactive) and the toxicity stood at 2.53%.

In the case of `Cc1cc(C(=O)OCC(=O)NCc2ccco2)c(C)n1-c1ccccc1`, the % Hoechst-high responders was determined as 31.8%, the % tubulin-high responders was 24.1% (active) and the toxicity worked out at 57.4%.

`Nc1ncc(-c2cc3ccccc3oc2=O)s1`: the % Hoechst-high responders turned out to be 2.39%, the % tubulin-high responders was 5.77% (inactive) and the toxicity was found to be 5%.

Regarding `CCN(CC)S(=O)(=O)c1ccc(N(C)CCc2ccc(OC)c(OC)c2)nc1`, the % Hoechst-high responders amounted to 1.73%, the % tubulin-high responders is 5.42% (inactive) and the toxicity came to 7.66%.

`CCCn1c(SCC(=O)Nc2ccc(C)c(S(=O)(=O)N3CCOCC3)c2)n[nH]c1=O`: the % Hoechst-high responders amounted to 2.38%, the % tubulin-high responders was 5.82% (inactive) and the toxicity turned out to be 5.63%.

For `O=C(NN=C1CCC(=NNC(=O)c2cccnc2)CC1)c1cccnc1`, the % Hoechst-high responders was 2.04%, the % tubulin-high responders was 1.75% (inactive) and the toxicity was determined as 6.55%.

`O=C(NC1CCCCCC1)c1cccnc1Sc1ccc(Cl)cc1`: the % Hoechst-high responders worked out at 1.73%, the % tubulin-high responders is 4.58% (inactive) and the toxicity worked out at 7.66%.

Consider `Cc1ccc(Nc2nnc(SCc3ccccc3)s2)cc1`, for which the % Hoechst-high responders came out at 1.53%, the % tubulin-high responders was 1.84% (inactive) and the toxicity was 10%.

As to `CCCCn1c(N)c(N(CC)C(=O)/C=C/c2ccco2)c(=O)[nH]c1=O`, the % Hoechst-high responders is 2.6%, the % tubulin-high responders was 6.6% (inactive) and the toxicity turned out to be 4.9%.

In the case of `O=C(COC(=O)/C=C/c1nc2ccccc2s1)Nc1ccccc1Oc1ccccc1`, the % Hoechst-high responders was 2.41%, the % tubulin-high responders is 2.82% (inactive) and the toxicity is 3.33%.

Consider `CCS(=O)(=O)Nc1ccc(C2=NN(C(C)=O)C(c3cccs3)C2)cc1` (stereo not given), for which the % Hoechst-high responders is 60.7%, the % tubulin-high responders was 26.1% (active) and the toxicity was 26.6%.

Consider `CCOC(=O)N1CCN(S(=O)(=O)c2ccc(C(=O)Nc3ccc(F)cc3F)cc2)CC1`, for which the % Hoechst-high responders worked out at 35.2%, the % tubulin-high responders is 29.1% (active) and the toxicity was determined as 67.6%.

`O=C(CCN1C(=O)/C(=C/c2cccs2)SC1=S)NNC(=O)c1cccc(O)c1`: the % Hoechst-high responders amounted to 1.28%, the % tubulin-high responders was 1.78% (inactive) and the toxicity stood at 8.2%.

Consider `COc1ccc(-c2[nH]ncc2CN(C)Cc2c(C)n[nH]c2C)c(OC)c1`, for which the % Hoechst-high responders was determined as 1.45%, the % tubulin-high responders was 3.81% (inactive) and the toxicity amounted to 16.7%.

`CCC(C)NC(=O)/C=C/c1ccc(S(=O)(=O)NCc2ccco2)cc1` (stereo not given): the % Hoechst-high responders worked out at 1.97%, the % tubulin-high responders is 1.46% (inactive) and the toxicity is 3.99%.

Take `COc1ccc(OC)c(/C=C/C(=O)OCC(=O)Nc2ccc3c(c2)OCCO3)c1`: the % Hoechst-high responders stood at 20.4%, the % tubulin-high responders was 17.6% (active) and the toxicity is 25.4%.

For `O=C(NNC(=S)NC(=O)c1cn(-c2ccccc2)nc1-c1ccccc1)c1ccncc1`, the % Hoechst-high responders stood at 2.91%, the % tubulin-high responders was 5.93% (inactive) and the toxicity came out at 6.44%.

For `Cc1csc(NC(=O)Nc2ccccc2[N+](=O)[O-])n1`, the % Hoechst-high responders was determined as 2.72%, the % tubulin-high responders is 1.89% (inactive) and the toxicity worked out at 4.62%.

As for `COc1cccc(C(=O)Nc2ccc(N3CCCC3)cc2)c1`, the % Hoechst-high responders was 30.7%, the % tubulin-high responders is 25.7% (active) and the toxicity came out at 50.6%.

Consider `Cc1cc(-c2csc(N)n2)c(C)n1Cc1ccccc1`, for which the % Hoechst-high responders is 3.06%, the % tubulin-high responders was 0.459% (inactive) and the toxicity turned out to be 7.95%.

As to `N=C1C(c2nc3ccccc3s2)=C(O)CN1NC(=O)c1ccc([N+](=O)[O-])cc1`, the % Hoechst-high responders turned out to be 1.37%, the % tubulin-high responders is 9.65% (inactive) and the toxicity is 4.7%.

Turning to `Cc1ccc(-c2cc(=O)c3ccc(F)cc3[nH]2)cc1`, the % Hoechst-high responders came out at 14.3%, the % tubulin-high responders was 22.4% (active) and the toxicity was found to be 28.4%.

Take `CCOC(=O)c1sc2nc(CSc3ccccc3)[nH]c(=O)c2c1C`: the % Hoechst-high responders was determined as 28.5%, the % tubulin-high responders was 17.6% (active) and the toxicity was determined as 32.2%.
